# Laboratory results published in publication PMC7862700, “An all-to-all approach to the identification of sequence-specific readers for epigenetic DNA modifications on cytosine”.
# Key:
# Test in all cases: DAPPL (digital affinity profiling via proximity ligation, sequencing); 10 mM Tris-HCl pH 7.5, 50 mM NaCl, 1 mM DTT, 4% glycerol, room temperature, 30 min; GST-TFs on glutathione beads, 16-mer random dsDNA library, 0.1% formaldehyde crosslink after washing; high values mean tight binding
# [1] = target: T1, FEV (Homo sapiens, UniProt Q99581 1-238); conditions: protein: recombinant; tags: N-terminal GST; dsDNA, one strand shown
# T1 sequence: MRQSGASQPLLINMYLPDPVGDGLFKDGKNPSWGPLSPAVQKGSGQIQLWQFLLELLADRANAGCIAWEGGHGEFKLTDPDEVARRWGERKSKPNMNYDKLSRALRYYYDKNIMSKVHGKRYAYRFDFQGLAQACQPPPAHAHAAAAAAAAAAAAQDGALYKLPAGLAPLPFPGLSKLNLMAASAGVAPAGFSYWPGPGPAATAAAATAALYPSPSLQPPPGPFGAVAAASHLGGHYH
# Summary of the method: (§1)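 Binding signal is given per hexamer as its read frequency for a factor divided by its frequency in the tag-only sample. GST-fused human transcription factors were expressed in yeast, captured on glutathione beads, barcoded with DNA and pooled with that sample, then incubated with 200 nmole of a 16-mer random double-stranded DNA library in Tris/NaCl/DTT/glycerol buffer for 30 min at room temperature. The pools were then washed, crosslinked, proximity-ligated, amplified by PCR and sequenced on an Illumina NextSeq500.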
# [2] = target: ETV5 (Homo sapiens, UniProt P41161 1-510); conditions: protein: recombinant; tags: N-terminal GST; dsDNA, one strand shown
# Summary of the method: as §1
# [3] = target: HSF1 (Homo sapiens, UniProt Q00613 1-529); conditions: protein: recombinant; tags: N-terminal GST; chain copies: 3; dsDNA, one strand shown
# Summary of the method: as §1
# [4] = target: T2, SPIC (Homo sapiens, UniProt Q8N5J4 1-248); conditions: protein: recombinant; tags: N-terminal GST; dsDNA, one strand shown
# T2 sequence: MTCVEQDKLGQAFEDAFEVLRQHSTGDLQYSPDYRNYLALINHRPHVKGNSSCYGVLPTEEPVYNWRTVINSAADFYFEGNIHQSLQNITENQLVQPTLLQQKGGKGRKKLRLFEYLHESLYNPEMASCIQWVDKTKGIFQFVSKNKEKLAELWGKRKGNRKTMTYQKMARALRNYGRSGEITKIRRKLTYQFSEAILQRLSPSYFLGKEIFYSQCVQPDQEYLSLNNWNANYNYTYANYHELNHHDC
# Summary of the method: as §1
# [5] = target: ELF4 (Homo sapiens, UniProt Q99607 1-663); conditions: protein: recombinant; tags: N-terminal GST; dsDNA, one strand shown
# Summary of the method: as §1
# [6] = target: T3, ELK4 (Homo sapiens, UniProt P28324-2 1-405); conditions: protein: recombinant; tags: N-terminal GST; dsDNA, one strand shown
# T3 sequence: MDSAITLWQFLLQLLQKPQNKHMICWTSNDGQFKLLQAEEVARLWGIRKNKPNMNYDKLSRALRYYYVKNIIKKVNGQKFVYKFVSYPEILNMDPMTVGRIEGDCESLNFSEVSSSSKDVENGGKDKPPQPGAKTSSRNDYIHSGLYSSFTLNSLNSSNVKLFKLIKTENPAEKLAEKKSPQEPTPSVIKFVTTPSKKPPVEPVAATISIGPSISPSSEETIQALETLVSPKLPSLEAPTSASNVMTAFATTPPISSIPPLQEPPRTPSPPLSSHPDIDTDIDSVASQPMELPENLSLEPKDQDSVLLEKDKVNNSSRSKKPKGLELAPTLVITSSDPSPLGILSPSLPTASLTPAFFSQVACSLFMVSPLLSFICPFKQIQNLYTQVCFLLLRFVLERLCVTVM
# Summary of the method: as §1
# [7] = target: T4, ETV2 (Homo sapiens, UniProt O00321 1-342); conditions: protein: recombinant; tags: N-terminal GST; dsDNA, one strand shown
# T4 sequence: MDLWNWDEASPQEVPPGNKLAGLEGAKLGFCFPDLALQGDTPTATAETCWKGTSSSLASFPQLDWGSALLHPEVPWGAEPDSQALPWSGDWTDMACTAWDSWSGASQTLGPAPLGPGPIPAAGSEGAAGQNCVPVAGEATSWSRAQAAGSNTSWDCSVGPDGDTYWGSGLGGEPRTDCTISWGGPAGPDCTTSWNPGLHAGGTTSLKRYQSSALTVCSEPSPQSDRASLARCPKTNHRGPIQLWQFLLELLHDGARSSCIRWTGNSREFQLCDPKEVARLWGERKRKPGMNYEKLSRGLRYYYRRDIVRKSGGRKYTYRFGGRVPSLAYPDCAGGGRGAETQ
# Summary of the method: as §1
# [8] = target: T5, ELF3 (Homo sapiens, UniProt P78545 1-371); conditions: protein: recombinant; tags: N-terminal GST; dsDNA, one strand shown
# T5 sequence: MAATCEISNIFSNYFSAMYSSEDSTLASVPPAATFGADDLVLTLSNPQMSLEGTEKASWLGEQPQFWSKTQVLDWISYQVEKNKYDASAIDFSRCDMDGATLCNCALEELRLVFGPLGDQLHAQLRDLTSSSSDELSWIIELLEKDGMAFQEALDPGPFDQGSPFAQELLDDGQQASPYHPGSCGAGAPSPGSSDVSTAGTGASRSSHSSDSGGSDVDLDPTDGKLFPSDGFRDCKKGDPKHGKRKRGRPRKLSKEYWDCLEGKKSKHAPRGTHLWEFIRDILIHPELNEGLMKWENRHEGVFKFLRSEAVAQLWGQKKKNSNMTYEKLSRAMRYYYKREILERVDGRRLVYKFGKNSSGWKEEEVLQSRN
# Summary of the method: as §1
# [9] = target: CRX (Homo sapiens, UniProt O43186 1-299); conditions: protein: recombinant; tags: N-terminal GST; dsDNA, one strand shown
# Summary of the method: as §1
# [10] = target: ETV1 (Homo sapiens, UniProt P50549 1-477); conditions: protein: recombinant; tags: N-terminal GST; dsDNA, one strand shown
# Summary of the method: as §1
# CRX, sequence (O43186 whole entry): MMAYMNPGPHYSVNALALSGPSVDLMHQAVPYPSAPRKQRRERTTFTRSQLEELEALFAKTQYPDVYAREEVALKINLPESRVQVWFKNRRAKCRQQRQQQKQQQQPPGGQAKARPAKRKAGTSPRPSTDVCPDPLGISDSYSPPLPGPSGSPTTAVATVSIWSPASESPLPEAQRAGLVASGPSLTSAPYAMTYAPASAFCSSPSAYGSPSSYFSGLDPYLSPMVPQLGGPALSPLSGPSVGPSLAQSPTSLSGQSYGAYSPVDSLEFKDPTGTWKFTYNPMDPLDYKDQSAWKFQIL
# ETV1, sequence (P50549 whole entry): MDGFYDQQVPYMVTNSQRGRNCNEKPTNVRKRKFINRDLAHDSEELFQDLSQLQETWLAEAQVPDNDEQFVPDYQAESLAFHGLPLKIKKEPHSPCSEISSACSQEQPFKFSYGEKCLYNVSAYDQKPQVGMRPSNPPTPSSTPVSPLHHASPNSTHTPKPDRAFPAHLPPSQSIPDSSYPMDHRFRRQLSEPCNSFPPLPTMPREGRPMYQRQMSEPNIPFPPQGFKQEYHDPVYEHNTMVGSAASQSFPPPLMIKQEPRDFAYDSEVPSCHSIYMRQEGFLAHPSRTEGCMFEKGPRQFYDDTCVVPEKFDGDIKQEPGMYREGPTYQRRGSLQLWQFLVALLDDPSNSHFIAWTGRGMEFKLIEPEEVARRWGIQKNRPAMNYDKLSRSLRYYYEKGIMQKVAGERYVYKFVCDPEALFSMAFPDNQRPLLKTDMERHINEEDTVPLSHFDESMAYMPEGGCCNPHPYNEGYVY
# HSF1, sequence (Q00613 whole entry): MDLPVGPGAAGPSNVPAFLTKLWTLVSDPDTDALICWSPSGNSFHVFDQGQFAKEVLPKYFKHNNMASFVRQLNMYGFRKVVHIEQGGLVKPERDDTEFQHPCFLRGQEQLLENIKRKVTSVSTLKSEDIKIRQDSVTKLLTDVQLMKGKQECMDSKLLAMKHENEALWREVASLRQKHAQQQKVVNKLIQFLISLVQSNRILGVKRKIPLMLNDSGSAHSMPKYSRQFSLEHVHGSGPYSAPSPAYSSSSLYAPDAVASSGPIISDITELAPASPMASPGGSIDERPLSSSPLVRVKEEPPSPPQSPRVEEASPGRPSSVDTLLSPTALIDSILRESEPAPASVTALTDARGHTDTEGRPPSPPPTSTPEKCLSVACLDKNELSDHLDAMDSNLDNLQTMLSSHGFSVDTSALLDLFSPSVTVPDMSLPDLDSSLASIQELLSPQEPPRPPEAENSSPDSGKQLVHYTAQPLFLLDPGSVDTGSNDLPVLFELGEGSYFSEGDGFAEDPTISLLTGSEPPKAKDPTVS
# ELF4, sequence (Q99607 whole entry): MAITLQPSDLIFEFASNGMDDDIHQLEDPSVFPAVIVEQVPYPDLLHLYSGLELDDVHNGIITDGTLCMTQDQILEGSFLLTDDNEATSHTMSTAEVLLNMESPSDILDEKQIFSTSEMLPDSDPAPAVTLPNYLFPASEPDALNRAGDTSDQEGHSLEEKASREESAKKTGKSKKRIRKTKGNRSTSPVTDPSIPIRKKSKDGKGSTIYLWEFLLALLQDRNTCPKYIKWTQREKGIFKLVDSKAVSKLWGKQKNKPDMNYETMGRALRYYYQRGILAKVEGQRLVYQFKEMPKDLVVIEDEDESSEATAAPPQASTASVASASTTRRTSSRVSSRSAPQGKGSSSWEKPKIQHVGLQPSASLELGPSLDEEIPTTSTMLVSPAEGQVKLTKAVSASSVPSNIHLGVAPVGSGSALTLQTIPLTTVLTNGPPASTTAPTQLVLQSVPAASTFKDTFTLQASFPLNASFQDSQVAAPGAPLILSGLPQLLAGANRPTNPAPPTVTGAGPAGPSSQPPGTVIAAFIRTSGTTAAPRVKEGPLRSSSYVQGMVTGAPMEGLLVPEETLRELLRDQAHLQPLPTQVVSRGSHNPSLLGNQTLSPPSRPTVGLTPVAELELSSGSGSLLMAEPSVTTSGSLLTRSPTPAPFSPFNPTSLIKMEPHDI
# ETV5, sequence (P41161 whole entry): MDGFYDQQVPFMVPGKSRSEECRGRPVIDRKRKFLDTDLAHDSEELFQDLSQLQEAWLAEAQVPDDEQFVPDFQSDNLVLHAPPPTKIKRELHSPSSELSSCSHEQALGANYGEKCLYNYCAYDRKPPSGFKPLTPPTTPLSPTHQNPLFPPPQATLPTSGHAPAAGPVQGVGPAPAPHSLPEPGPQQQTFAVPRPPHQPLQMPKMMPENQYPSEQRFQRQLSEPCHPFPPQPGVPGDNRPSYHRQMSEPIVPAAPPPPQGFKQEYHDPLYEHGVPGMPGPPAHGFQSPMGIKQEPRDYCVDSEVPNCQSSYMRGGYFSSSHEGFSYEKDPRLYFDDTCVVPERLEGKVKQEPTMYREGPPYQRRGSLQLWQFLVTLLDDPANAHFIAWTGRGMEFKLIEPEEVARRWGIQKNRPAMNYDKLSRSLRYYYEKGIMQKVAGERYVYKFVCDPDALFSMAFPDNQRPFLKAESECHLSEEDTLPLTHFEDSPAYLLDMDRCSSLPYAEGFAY
sequence,measurement,setting,value
ACTAAC,binding signal,[1],"1.25 fold enrichment (6-mer frequency, TF over GST control)"
same,binding signal,[2],"1.26 fold enrichment (6-mer frequency, TF over GST control)"
same,binding signal,[3],"1.08 fold enrichment (6-mer frequency, TF over GST control)"
same,binding signal,[4],"1.27 fold enrichment (6-mer frequency, TF over GST control)"
same,binding signal,[5],"1.33 fold enrichment (6-mer frequency, TF over GST control)"
same,binding signal,[6],"1.19 fold enrichment (6-mer frequency, TF over GST control)"
same,binding signal,[7],"1.19 fold enrichment (6-mer frequency, TF over GST control)"
same,binding signal,[8],"1.25 fold enrichment (6-mer frequency, TF over GST control)"
same,binding signal,[9],"1.18 fold enrichment (6-mer frequency, TF over GST control)"
same,binding signal,[10],"1.25 fold enrichment (6-mer frequency, TF over GST control)"
